MARV entry inh: inhibitors of Marburg virus binding or cell entry | Marburg virus pseudotyped entry inhibition, cell reporter | 300,000 compounds, 1.8% hits | AID 540276 | Potency, µM (series often up to 37.8 µM), without a hit: top-dose activity change, negative = inhibition, actives largely listed as inhibitors; calls by dose curve; tested in HEK293 cells; further: potency means the concentration at half of the fitted maximal effect
FMDV inh: blocks foot and mouth disease virus | FMDV antiviral cell-based qHTS | Potency, µM (top dose mostly 57.9 µM), inactives show at the top dose activity change, negative = inhibition, usual class: inhibitors | 410,000 compounds, 1.2% hits | AID 1159524; calls by dose curve; tested in HEK293T cells; further: read-out not given here; potency means the concentration at half of the fitted maximal effect; nearly all actives have a fitted effect of over 45% in size
HCMV inh: inhibitors of human cytomegalovirus; HFF cells, HCMV-luciferase reporter, 72 h; stronger effect = lower value; activity change, negative = inhibition, % at 57.5 µM; 410,000 compounds, 4.5% hits; AID 1259415; in the data active means activity change below about -60%; inconclusive means no clear call, values can overlap the other calls; inactive means above about -39%
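After 16 h attachment at 37C, HFF cells received test compound and HCMV-luciferase (1 PFU/cell); reporter luminescence read 72 h later, data normalized against buffer-only and known inhibitor Salinomycin.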
Lassa entry inh: Lassa virus entry inhibition; Lassa virus pseudotype entry inhibition, cell reporter; Potency, µM (series often up to 37.9 µM), for inactives: at the top dose activity change, negative = inhibition, usual class: inhibitors; 300,000 compounds, 1.2% hits; AID 540256; calls by dose curve; tested in HEK293 cells; further: potency means the concentration at half of the fitted maximal effect; nearly all actives have a fitted effect of over 50% in size
Vaccinia mCherry: inhibitors of vaccinia virus infection (mCherry reporter signal); Vaccinia virus mCherry reporter infection, fluorescence; Potency, µM (highest dose often 36.5 µM), without a hit: at the highest dose activity change, negative = inhibition, actives largely listed as inhibitors; 310,000 compounds, 0.63% hits; AID 720579; calls by dose curve; tested in A549 cells; further: potency means the concentration at half of the fitted maximal effect; nearly all actives have a fitted effect of over 35% in size
Vaccinia Venus: inhibitors of vaccinia virus (Venus reporter); Potency, µM (titrated, usually from 36.5 µM), for inactives: at the top dose activity change, negative = inhibition, usual class: inhibitors; 330,000 compounds, 0.46% hits; Vaccinia virus Venus reporter expression, fluorescence; calls by dose curve; tested in A549 cells; further: potency means the concentration at half of the fitted maximal effect; nearly all actives have a fitted effect of over 30% in size
Numbers without * were called inactive; i = inactive; ? = inconclusive; . = not tested or not shown; + = active, no number; [ ] = another dose, or the depositor's remark. Sampled rows, rich in hits. Any-hit rate of the full collection: about 6.5%. On the % scale 0 is the no-effect control and ±100 the full control effect.

SMILES | MARV entry inh | FMDV inh | HCMV inh | Lassa entry inh | Vaccinia mCherry | Vaccinia Venus
Cc1cccn2c(=O)c(C=O)c(Cl)nc12 | ? | 32µM* | -88* | ? | -15% | -14%
Nc1ccccc1C(=O)NNC1=C(C(=O)C(F)(F)F)CCC1 | 6%[46.1 µM] | 7% | -85* | -21% | -23%[7.34 µM] | -5%[7.34 µM]
CCc1nc(N2CCN(C(=O)c3ccco3)CC2)c(C#N)c2c1COC(C)(C)C2 | -6%[46.1 µM] | -21% | -1 | ? | ? | -27%
COc1cc(/C=C2\SC(=S)N(CCC(=O)N3CCN(C)CC3)C2=O)cc(OC)c1OC | ? | -24% | 3 | -29%[46.1 µM] | -20% | 19%
OCCN1CCN(CCCN2c3ccccc3CCc3ccccc32)CC1 | . | ? | 0 | . | ? | -19%
CCC(C(=O)Nc1ccc(C)c(Cl)c1)n1c(=O)c(-c2ccccc2NC(C)=O)nc2ccccc21 (centres undefined) | 20%[46.1 µM] | ? | -97* | 19%[46.1 µM] | -22% | -14%
O=C(Nc1ccc2nc(N3CCOCC3)sc2c1)c1ccccc1 | . | 24% | 13 | . | . | .
CCOC(=O)c1cnc(SCc2nc(N)nc(Nc3ccc(C)cc3)n2)nc1N | -26% | ? | -88* | ? | ? | ?
O=S(=O)(c1cccc(C(F)(F)F)c1)n1c(/C=C/c2ccccc2)nc2ccccc21 | . | -70% | -18 | ? | -16% | -20%
COc1ccccc1CNc1ncnc2sc(C(=O)N3CCN(C)CC3)c(C)c12 | . | 3% | . | . | -7% | -5%
COc1ccccc1-c1cc2c(Nc3cccc(S(C)(=O)=O)c3)nccc2[nH]1 | . | . | -26 | . | . | .
Cc1ccc(Cl)cc1-n1ncc2c(NC3CCCCC3)ncnc21 | . | ? | -78* | ? | -22% | -9%
CCOc1ccc2nc(NC(=O)c3ccc(S(=O)(=O)N4CCOCC4)cc3)sc2c1 | 9% | 28µM* | -32 | 3% | 9% | -9%
O=C(O)c1cc(N/N=C/c2ccc3c(c2)OCCO3)ccc1Cl | ? | 2.5µM* | 163 | 1.6µM* | -11% | 1%
CC(=O)N1c2ccccc2C(=O)C1N1CCN(c2cc(Cl)ccc2C)CC1 (centres undefined) | . | ? | ? | ? | -12% | -12%
Cc1ccc(Cc2c(C)nc3c(-c4ccccc4)c(C)[nH]n3c2=O)cc1 | ? | ? | -73* | 8%[46.1 µM] | ? | ?
O=S(=O)(c1ccccc1)c1nnn2c1nc(NCc1ccccc1)c1sccc12 | . | -15% | 6 | 16%[46.1 µM] | -29% | ?
COC(=O)c1ccc(NC(=O)CCc2nnc3ccc(NCc4ccco4)nn23)cc1 | 13%[46.1 µM] | -2% | + | 0%[46.1 µM] | i | -8%
O=[N+]([O-])c1ccc(-c2ccc(/C=N/Nc3nc(NCc4ccccc4)nc(N4CCOCC4)n3)o2)cc1 | 10µM* | -13% | -88* | 8%[46.1 µM] | -3% | -23%
Nc1cc2c3c(cccc3c1)C(=O)N(CCN1CCCC1)C2=O | 6.3µM* | 0% | -96* | ? | ? | ?
FC(F)(F)c1ccccc1-c1nc(Nc2ccncc2)c2ccccc2n1 | . | -21% | . | . | i | 0%
NC(=O)C1CCN(c2csc3ccc(F)cc3c2=O)CC1 | . | 51% | 8 | 30%[46.1 µM] | -10% | -15%
CCC(=O)NCCCCCCNC(=O)CC | 16% | -18% | -23 | 17% | -6% | -2%
COc1ccc(-c2cn(-c3ccc(Cl)cc3)c3[n+]2CCCCC3)cc1 | -18% | -16% | -66* | ? | i | -16%
CCN1CCN(c2ccc(NC(=O)c3ccc4c(c3)[nH]c(=O)n4Cc3ccc(OC)cc3)cc2)CC1 | 7.9µM* | -10% | ? | ? | ? | ?
SMILES | MARV entry inh | FMDV inh | HCMV inh | Lassa entry inh | Vaccinia mCherry | Vaccinia Venus
COc1ccc(Nc2cc(Nc3cc(OC)c(OC)c(OC)c3)ncn2)cc1 | 16µM* | ? | -90* | -11% | -26% | -10%
CC(NC(=O)CN1C(=O)NC2(CCCCCC2)C1=O)c1ccccc1 (centres undefined) | ? | 10% | -61* | 7% | -10% | -7%
CCC(C)NC(=O)c1ccc2nc(Cc3ccc(OC)cc3)oc2c1 (centres undefined) | 3%[46.1 µM] | 31% | 5 | ? | -8%[7.34 µM] | -21%
CCN(CC)CCN(C(=O)c1ccc(CN2CCCCC2)o1)C(C(=O)NC1CCCCC1)c1ccc(F)cc1 (centres undefined) | 5µM* | 5% | -26 | 0%[46.1 µM] | -13% | -3%
Nc1ccc(CCNc2ncnc3c2ncn3[C@@H]2O[C@@H](CO)[C@H](O)[C@@H]2O)cc1 | -6% | . | . | . | . | .
O=C1NC2C(=CC(O)C(O)C2O)c2cc3c(c(O)c21)OCO3 (centres undefined) | ? | -10% | -101* | ? | 8.9µM* | 0.1µM*
O=C(Nc1cccc([N+](=O)[O-])c1)c1ccc(-c2ccccc2)cc1 | ? | 35% | 7 | ? | -11% | -8%
O=C(Nc1ccncc1)Nc1cccc(Cl)c1Cl | . | ? | -61* | . | . | .
O=S1CCCS[C@@H]1c1cccnc1 (some centres undefined) | -8% | . | . | . | . | .
CCOc1ccc2nc(N(CCCN(C)C)C(=O)c3ccc(S(=O)(=O)N4CCCC4)cc3)sc2c1 | . | -20% | -18 | . | . | .
CCN(CC)CCN1C(=O)C(O)=C(C(=O)c2ccco2)[C@@H]1c1ccccn1 | 16%[46.1 µM] | . | . | . | . | .
COc1ccc(CNC(=O)COC(=O)C2CCC(C(C)(C)C)CC2)cc1 (centres undefined) | ? | ? | -77* | ? | -18% | -15%
CC1CN(C(=O)c2cccc(COc3ccc(Br)cc3)c2)CC(C)O1 (centres undefined) | ? | -15% | -78* | ? | -32% | -26%
Cc1c(C(=O)NCC(C)(C)N2CCOCC2)cnn1-c1ncc2c(n1)-c1ccccc1CCC2 | . | -11% | . | . | -13% | -7%
COc1ccc(OC)c(NC(=O)CN2C(=O)CC(c3ccco3)Sc3ccccc32)c1 (centres undefined) | ? | -9% | -10 | . | -13% | -8%
COc1cc2sc3cc(NCc4ccc5c(c4)OCO5)ccc3c(=O)c2cc1OC | . | 14% | 22 | . | ? | ?
COC(=O)/C(=N\OCc1ccc(C#N)cc1)c1c(C)nn(C)c1C | 2%[46.1 µM] | 8% | -100* | 16% | -2% | -12%
CNc1nc(N)c([N+](=O)[O-])c(N2CCCCCC2)n1 | . | -8% | -13 | . | . | .
Cc1cc2ccccn2c1C(=O)c1cc([N+](=O)[O-])cc([N+](=O)[O-])c1 | -11%[46.1 µM] | ? | ? | -9% | ? | ?
CCCCn1c(N)c(N(CC(C)C)C(=O)C2CC(=O)N(c3ccc(C)cc3)C2)c(=O)[nH]c1=O (centres undefined) | -10%[46.1 µM] | -17% | -89* | 1% | -13% | -1%

Bioassay records: PubChem, National Center for Advancing Translational Sciences (NCATS)
